Only a selection was taken, and hits are over-represented in it overall.
ID4 binder: ID4 (human) binding | 1.2% of 31,000 active | calls only | small molecule microarray, Flag-ID4 binding, fluorescence F/B; call rule not given here;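 further: a binder raises fluorescence above local background on the spot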
STK33 inh: blocks human STK33 kinase activity; ADP-Glo luminescence, MBP substrate; inhibition, % at 12.5 µM; 0.44% of 27,000 active; AID 2322; in the data active means inhibition above about 20%
Target sequence (Q9BYT3 whole entry, looked up): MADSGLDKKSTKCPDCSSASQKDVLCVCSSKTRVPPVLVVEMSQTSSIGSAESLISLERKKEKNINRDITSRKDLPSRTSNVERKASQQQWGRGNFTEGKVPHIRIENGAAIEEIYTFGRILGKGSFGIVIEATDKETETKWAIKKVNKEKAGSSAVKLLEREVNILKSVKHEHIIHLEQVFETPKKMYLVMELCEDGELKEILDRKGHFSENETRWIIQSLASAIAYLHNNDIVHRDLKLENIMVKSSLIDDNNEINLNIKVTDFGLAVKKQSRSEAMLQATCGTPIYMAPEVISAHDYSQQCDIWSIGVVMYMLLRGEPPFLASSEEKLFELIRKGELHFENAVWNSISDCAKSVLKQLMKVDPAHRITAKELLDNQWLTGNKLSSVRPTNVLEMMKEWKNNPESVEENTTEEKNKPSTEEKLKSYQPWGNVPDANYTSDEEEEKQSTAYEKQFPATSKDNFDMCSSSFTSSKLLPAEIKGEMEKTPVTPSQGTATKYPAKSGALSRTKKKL
mut p53 react: mutant p53 pathway reactivation | SW480 PUMA-promoter luciferase | activation, % at 9.98 µM | 1.5% of 28,000 active | AID 624151; in the data active means activation above about 52%
NOMO-1 viab: STK33 inhibitor candidate reducing NOMO-1 cell viability. inhibition, % (test concentration not listed). AID 2330. NOMO-1 AML viability, CellTiter-Glo luminescence, 72 h. 7.5% of 37,000 active; in the data active means inhibition above about 80%
The depositor's hits bear a star.

For CC[n+]1c(C=C2C=C(C)CC(C)C2)sc2ccccc21 (stereo unspecified) the results were NOMO-1 viab 126.2*.
Screening CC(=O)Nc1ccccc1C(=O)OCc1cccc(C(=O)c2ccccc2)c1 returned ID4 binder inactive, STK33 inh -0.5, mut p53 react 94.2* and NOMO-1 viab 35.3.
Screening C[C@H](CO)N1C[C@H](C)[C@@H](CN(C)Cc2ccc(Cl)c(Cl)c2)Oc2ccc(NC(=O)Nc3ccccc3)cc2C1=O returned STK33 inh -1.3 and NOMO-1 viab inconclusive.
C[C@H]1CN([C@@H](C)CO)C(=O)Cc2cc(NC(=O)Nc3cccc4ccccc34)ccc2O[C@@H]1CN(C)Cc1ccccc1 was read as STK33 inh 3.7 and NOMO-1 viab 49.6.
C[C@H]1CN([C@@H](C)CO)C(=O)CCCn2nncc2CO[C@@H]1CN(C)C(=O)Nc1ccccc1F was read as ID4 binder inactive, STK33 inh -4.1 and mut p53 react 13.3.
Screening O=c1c2ccccc2nc(/C=C/c2cc(Br)ccc2O)n1CCCO returned ID4 binder inactive, STK33 inh 1.0, mut p53 react -39.9 and NOMO-1 viab 107.9*.
CC(C)NC(=O)Nc1ccc2c(c1)C(=O)N([C@H](C)CO)C[C@@H](C)[C@H](CN(C)Cc1ccc(C(=O)Nc3ccccc3N)cc1)O2 was read as NOMO-1 viab 15.3.
Screening CN1C(=O)[C@@]2(Cc3ccccc3)SSS[C@]1(CO)C(=O)N2C returned STK33 inh -10.5 and NOMO-1 viab 108.4*.
`CCOC(=O)C1CCN(S(=O)(=O)Cc2ccccc2)C1=O` (stereo unspecified) gave STK33 inh 1.2 and NOMO-1 viab 112.0*.
Screening C[C@@H]1CN([C@H](C)CO)C(=O)c2cccc(NC(=O)C3CCCCC3)c2O[C@H]1CN(C)S(=O)(=O)c1ccccc1 returned mut p53 react 10.2 and NOMO-1 viab -1.1.
Screening C[C@@H]1CN([C@H](C)CO)C(=O)Cc2cc(NC(=O)Nc3ccc(F)cc3)ccc2O[C@H]1CN(C)Cc1ccc(-c2ccccc2)cc1 returned STK33 inh 5.5 and NOMO-1 viab 127.0*.
C[C@H]1CN([C@@H](C)CO)C(=O)c2cc(NC(=O)Nc3ccccc3)ccc2O[C@H]1CN(C)Cc1ccc(Cl)c(Cl)c1 was read as STK33 inh 0.6 and NOMO-1 viab 99.6*.
For CCc1c(O)nc(SCC(=O)Nc2ccc(C(C)=O)cc2)[nH]c1=O the results were ID4 binder active, STK33 inh -2.2, mut p53 react 11.0 and NOMO-1 viab 25.2.
Screening C[C@@H]1CN([C@H](C)CO)C(=O)c2cccc(NC(=O)Nc3ccc(F)cc3)c2O[C@H]1CN(C)S(=O)(=O)c1ccc(Cl)cc1 returned ID4 binder inactive, mut p53 react -21.7 and NOMO-1 viab 12.0.
Screening CC(C)c1onc(-c2c(Cl)cccc2Cl)c1COc1ccc(/C=C/c2cccc(C(=O)O)c2)c(Cl)c1 returned ID4 binder inactive and mut p53 react 67.2*.
CO[C@@H]1CN(C)C(=O)c2ccc(NC(=O)C3CCC3)cc2OC[C@@H](C)N(C)C[C@H]1C was read as ID4 binder inactive.
Screening COc1ccc(C(=O)Nc2sc3c(c2C(=O)NC2CCS(=O)(=O)C2)CCCC3)cc1OC (stereo unspecified) returned ID4 binder inactive, STK33 inh 3.0, mut p53 react -5.3 and NOMO-1 viab -3.1.
For C[C@@H]1CN([C@@H](C)CO)C(=O)c2cccc(NC(=O)c3nc4ccccc4s3)c2O[C@@H]1CN(C)Cc1ccc(C(F)(F)F)cc1 the results were mut p53 react -18.1 and NOMO-1 viab 98.7*.
Screening O=C(OCc1cccc(C(=O)c2ccccc2)c1)c1ccc(-c2nnc(-c3ccccc3)o2)cc1 returned ID4 binder inactive, STK33 inh -0.5, mut p53 react 71.3* and NOMO-1 viab 5.3.
O=[N+]([O-])c1cccc(COc2ccc(-c3cnc4ccccc4n3)cc2)c1 was read as ID4 binder inactive, STK33 inh 3.8, mut p53 react 62.9* and NOMO-1 viab -30.5.
`C[C@H]1CN([C@@H](C)CO)C(=O)Cc2cc(NC(=O)Nc3ccccc3)ccc2O[C@H]1CN(C)Cc1ccc(C(=O)Nc2ccccc2N)cc1` gave NOMO-1 viab 139.4*.
For C[C@@H]1CN([C@H](C)CO)C(=O)Cc2cc(NC(=O)CCN3CCOCC3)ccc2O[C@@H]1CN(C)C the results were ID4 binder inactive, STK33 inh -1.6, mut p53 react 1.5 and NOMO-1 viab 22.5.
For C[C@H](CO)N1C[C@H](C)[C@H](CN(C)C)OCCCC[C@H](C)Oc2ccc(NC(=O)Nc3ccc(C(F)(F)F)cc3)cc2C1=O the results were ID4 binder inactive and mut p53 react -27.0.
Screening COc1ccc(OC)c(NC(=O)c2ccc(Cl)c(S(=O)(=O)Nc3ccc(C)cc3)c2)c1 returned ID4 binder inactive, STK33 inh -0.9, mut p53 react -2.5 and NOMO-1 viab 93.0*.
`Cc1ccc(-c2noc(CSc3nc(C)c(C)c(=O)[nH]3)n2)cc1` gave ID4 binder inactive, STK33 inh 0.0, mut p53 react 2.0 and NOMO-1 viab 15.8.
Screening C[C@@H]1CN([C@H](C)CO)S(=O)(=O)c2ccc(-c3cccc(F)c3)cc2O[C@H]1CN(C)CC1CC1 returned ID4 binder inactive.
`C[C@@H]1CN([C@H](C)CO)C(=O)c2cccc(NC(=O)C3CC3)c2O[C@H]1CN(C)Cc1ccc(C(F)(F)F)cc1` gave NOMO-1 viab 63.8.
For C[C@H](CO)N1C[C@H](C)[C@H](CN(C)S(=O)(=O)c2ccc(F)cc2)Oc2c(NC(=O)c3nc4ccccc4s3)cccc2C1=O the results were NOMO-1 viab 108.5*.
CC1(C)C=Cc2c(c(CCO)c3occ(-c4ccc(O)c(O)c4)c(=O)c3c2O)O1 was read as ID4 binder inactive, STK33 inh 11.0, mut p53 react 1.9 and NOMO-1 viab 39.6.
`COc1ccc(NC(=O)Nc2ccc3c(c2)CC(=O)N([C@@H](C)CO)C[C@H](C)[C@H](CN(C)S(=O)(=O)c2ccc(C)cc2)O3)cc1` gave ID4 binder inactive, mut p53 react -40.5 and NOMO-1 viab 128.0*.
